Source: PubChem (National Center for Advancing Translational Sciences (NCATS))
In the library only some 2% were active in any assay of this set; here they are far more common.
KCNH2 3.1 block – inhibitors of human KCNH2 3.1 potassium channel isoform | U2OS KCNH2 3.1, thallium flux FluxOr; hits give low values | activity change, % (tested at about 1.8 µM) | 340,000 tested, 0.95% active | AID 720553;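 active means maximum activity change below -70%; inconclusive means maximum activity change from -70% to -50%; inactive means maximum activity change above -50%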;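 further: thallium influx rate constant from kinetic fluorescence after stimulation buffer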
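Thallium flux read-out: FluxOr dye with Red40 quencher in HBSS/HEPES, 45 min at RT. Rate constants from kinetic reads were normalized to positive and negative DMSO controls. Cells: U2OS virally expressing the 3.1 isoform.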
Six1-Eya2 blk – blocks human Six1 binding to Eya2. AlphaScreen GST-Six1/His-Eya2 binding, biochemical; hits give low values. activity change, % (test concentration not listed). 360,000 tested, 0.56% active. AID 651725
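GST-Six1 + His-Eya2 (5X stock: 250/500 nM); Tris pH 8.0, 300 mM NaCl, 0.05% BSA, 0.02% Tween 20; GSH donor/Ni acceptor beads; 1 h 37 °C dark; AlphaScreen readout.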
KCNH2 WT inh – blocks the wildtype human KCNH2 potassium channel; U2OS, BacMam KCNH2, thallium flux FluxOr; hits give low values; AID 720551; activity change, % at 1.84 µM; 340,000 tested, 0.37% active;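 active means maximum activity change below -70%; inconclusive means maximum activity change between -70% and -50%; inactive means maximum activity change above -50%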
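U2OS cells transduced with wild-type KCNH2 virus are loaded with FluxOr dye for 45 min, and thallium flux is measured in kinetic reads before and after stimulation buffer. Rate constants are normalized to DMSO controls.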
KDM4E inh – blocks human JMJD2E demethylase activity | 230,000 tested, 1.6% active | B2RXH2 | Potency, µM (doses to about 57.1 µM), actives largely listed as inhibitors | JMJD2E catalytic domain, FDH-coupled NADH fluorescence (FDH is formaldehyde dehydrogenase); further: nearly all actives have a fitted effect of over 50% in size
CtBP-E1A inh – blocks the CtBP interaction with E1A; 340,000 tested, 0.49% active; AID 651724; activity change, % (concentration not given with the values); AlphaScreen GST-E1A/His-CtBP binding, 1536-well; hits give low values
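GST-E1A and His-tagged CtBP (125 nM each as 5X stock) were preincubated with pin-transferred compound for 2 h at 37 °C in the dark, then glutathione donor and nickel acceptor beads were added for 1 h before AlphaScreen reading.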
Each line names hits and unclear results; the compound was inactive in the other large screens; ! = repeats disagree. Unless noted, no stated cut-off is given here; in the data, active means activity change below about -65%; inconclusive means mostly about -30% to -63%; inactive means weaker than that.

O=C(Nc1ccc(F)cc1)C(=O)c1c(O)[nH]c2ccc([N+](=O)[O-])cc12	KCNH2 3.1 block -82
O=C(NC1CC1)C1CCN(C2CCN(C(=O)/C=C/c3cccc(F)c3F)CC2)CC1	none
Cc1cccc(Nc2nc(N)nc(CN3CCN(c4ccccc4F)CC3)n2)c1	KCNH2 3.1 block -79.5, Six1-Eya2 blk inconclusive, CtBP-E1A inh inconclusive (no result: KDM4E inh)
Cc1ccc(C=Nc2ccc(N(C)C)cc2)o1	Six1-Eya2 blk inconclusive, KDM4E inh 12.6µM, CtBP-E1A inh -68.2
S=C(NCc1cccs1)Nc1ccc(Br)cc1Cl	none
COc1ccc(C(=O)N/N=C/c2ccc(OC)c(COc3ccc(F)cc3)c2)cc1	none (no result: KDM4E inh)
O=C(Nc1ccc(S(=O)(=O)N2CCCC2)cc1)c1cccs1	none
CCS(=O)(=O)NCC(c1cccnc1)N1CCN(c2ccc(OC)cc2)CC1 (stereo not given)	KDM4E inh inconclusive, CtBP-E1A inh -75.2
O=c1c([N+](=O)[O-])c[nH]c2ccccc12	none (no result: KCNH2 3.1 block)
COCCn1c(C)cc(C2=NNC(=Nc3ccccc3F)SC2)c1C	KDM4E inh 25µM
COc1ccc(NC(=O)CN(C)CC(=O)Nc2ccccc2SC)cc1	KDM4E inh inconclusive
Cc1ccc(Cc2c(C)[nH]c(=S)[nH]c2=O)cc1	none
CC1COc2ccccc2N1S(=O)(=O)c1ccc(Cl)cc1 (stereo not given)	CtBP-E1A inh -66
Cc1ccc(SCC(=O)OCC(=O)NCCc2ccc(S(N)(=O)=O)cc2)c(C)c1	none (no result: KDM4E inh)
Cn1c(N/N=C/c2cccs2)cc(=O)n(C)c1=O	KDM4E inh inconclusive
Cc1ccc(CN2CCN(Cc3cc(=O)c4ccccc4[nH]3)CC2CCO)o1 (stereo not given)	KCNH2 WT inh -118
COC(=O)CNC(=O)CNC(=O)Nc1ccccc1Cl	KCNH2 3.1 block -76.7
COc1ccc(-n2ccnc2CN2CCCC(CO)(Cc3cccc(OC)c3)C2)cc1 (stereo not given)	none
O=C(Cn1cnc2c(nnn2-c2cccc(Cl)c2)c1=O)N1CCOCC1	none
C/C(=N\NC(=O)c1ccco1)c1cccc2ccccc12	none (no result: KDM4E inh)
O=C(CN(Cc1ccccc1)S(=O)(=O)c1ccc(Cl)cc1)NCC1CCCO1 (stereo not given)	none (no result: KDM4E inh)
Cc1ccc(N/N=C2\CC(=O)c3ccccc32)cc1Cl	KDM4E inh 22.4µM (no result: KCNH2 3.1 block, Six1-Eya2 blk, KCNH2 WT inh, CtBP-E1A inh)
C[c-]1[c-](C)[c-](C)[c-](C)[c-]1C.[Fe].c1cc2nccc(N3CCCC3)[c-]2c1 (stereo not given)	KDM4E inh 10µM!
CCN(CC)S(=O)(=O)c1cccc(C(=O)N/N=C/c2ccc(O)c(O)c2O)c1	Six1-Eya2 blk -91, KDM4E inh 7.9µM, CtBP-E1A inh -93
O=C(CCCc1ccccc1)c1ccccc1	none (no result: KDM4E inh)
CC(=O)c1cccc(NC(=O)c2cc(C)no2)c1	none
O=C(CNCc1ccccn1)Nc1ccc([N+](=O)[O-])cc1C(=O)Nc1ccccc1F	Six1-Eya2 blk -93, CtBP-E1A inh -89 (no result: KDM4E inh)
CN(c1ccc(OCC(=O)OCC(=O)Nc2c(F)c(F)c(F)c(F)c2F)cc1)S(=O)(=O)c1ccc(F)cc1	none
CCc1ccc(NC(=O)COC(=O)/C=C/c2ccco2)cc1	KCNH2 3.1 block -121 (no result: KDM4E inh)
COc1ccc(/C=N/n2cnc3c([nH]c4ccc(F)cc43)c2=O)cc1CSc1ccccn1	none
CCC(=O)Nc1cc(NC(=O)CSc2nnc(C(C)C)n2CC)ccc1C	none
COc1ccccc1CCN1C(=S)NC(C)(C)CC1(C)O (stereo not given)	none
COc1cc(OC)cc(C(=O)NCC(=O)Nc2ccc(-c3ccccc3)cc2)c1	KCNH2 3.1 block -82 (no result: KDM4E inh)
O=C(CCCc1ccccc1)Nc1ccnn1C1CCN(Cc2ccccc2)CC1	none (no result: KDM4E inh)
FC(F)(F)c1ccc(-c2csc(-c3ccno3)n2)cc1	KDM4E inh inconclusive (no result: CtBP-E1A inh)
COc1ccc(CC(=O)NCCc2ccc(OC)c(OC)c2)cc1	none (no result: KDM4E inh)
O=C(NCc1cccs1)c1ccc(CS(=O)Cc2cccc(Cl)c2)o1 (stereo not given)	none (no result: KDM4E inh)
Cc1nc2ccccc2c(=O)n1NC(=O)/C=C/c1ccc(Br)cc1	CtBP-E1A inh -65.5
Cc1cc(NC(=O)CSc2nnc(C)o2)no1	Six1-Eya2 blk inconclusive, CtBP-E1A inh -86 (no result: KDM4E inh)
COc1ccccc1CNC(=O)CN1C(=O)NC2(CCCc3sccc32)C1=O (stereo not given)	KCNH2 WT inh -236 (no result: KDM4E inh, CtBP-E1A inh)
Cc1ccc(CN2CCN(Cc3c[nH]c4ccccc34)CC2CCO)o1 (stereo not given)	none
CCN(CC)c1ccc(N=Cc2c(C)[nH]c3ccccc23)cc1	Six1-Eya2 blk inconclusive, KDM4E inh 0.79µM, CtBP-E1A inh inconclusive
O=c1c2ccccc2sn1-c1ccccc1	KDM4E inh 25.1µM
N#C/C(=C\c1ccc(N2CCOCC2)o1)C(=O)NCCc1ccccc1	KDM4E inh 40µM
O=[N+]([O-])c1ccc(N2CCN(CCOCCO)CC2)c([N+](=O)[O-])c1	KDM4E inh 10µM (no result: CtBP-E1A inh)
O=C(NC1CCCCCC1)c1cc2n(n1)C(C(F)(F)F)CC(c1ccco1)N2 (stereo not given)	none
COc1cc(NC(=O)c2csc(-c3ccncc3)n2)cc(C(=O)Nc2cccc(C(F)(F)F)c2)c1	KCNH2 3.1 block -118, KCNH2 WT inh inconclusive, KDM4E inh inconclusive
Cc1oc(-c2ccc(Cl)cc2)nc1CN1CCC(C(=O)NCc2cccs2)CC1	none
O=C(O)/C=C/C(=O)N1CCN(Cc2ccc3c(c2)OCO3)CC1	none (no result: KDM4E inh, CtBP-E1A inh)
COc1cccc(-n2c(SCc3cc(=O)oc4cc(O)c(O)cc34)nc3ccccc3c2=O)c1	KDM4E inh 13µM
O=C(Cc1ccc(Cl)cc1)Nc1ccc(CN2CCCCC2)cc1	KCNH2 3.1 block -70
COC(=O)c1ccc(OC(=O)c2ccco2)cc1	Six1-Eya2 blk inconclusive
COc1ccc(/C=C/C(=O)O/N=C(\N)c2ccccn2)cc1OC	CtBP-E1A inh -73 (no result: KDM4E inh)
CC1(OC(=O)c2ccc(Cl)nc2)C(=O)C=C2C=C3CCCN3C=C2C1=O (stereo not given)	KDM4E inh 5.6µM
Cn1nc([N+](=O)[O-])nc1Sc1cccc2cccnc12	Six1-Eya2 blk -90 (no result: CtBP-E1A inh)
